# Bioassay records deposited in PubChem BioAssay by National Center for Advancing Translational Sciences (NCATS).
# An excerpt weighted towards active compounds, which were near 10% of everything screened.
# SW480 rerep = inducers of DNA re-replication in SW480 colon cancer cells; SW480 DNA re-replication, Hoechst DNA content imaging, 48 h; 340,000 compounds, 1.8% hits; Potency, µM (highest dose often 46.1 µM), for inactives: top-dose re-replication activation, actives largely listed as activators; further: % of control where 0% means no effect; nearly all actives have a fitted effect of over 55% in size
#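 250 cells/well; 23 nL cpd via pin tool; 48 hr, 37 C, 5% CO2; Hoechst 40 min; imager read of total nuclear intensity, ex 405/em 500-530 nm.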
# MCF10A rerep = inducers of DNA re-replication in MCF 10A breast cells | Potency, µM (series often up to 46.1 µM), inactives show top-dose activity, positive = re-replication, usual class: activators | 350,000 compounds, 2.9% hits | MCF 10A DNA re-replication, Hoechst nuclear intensity, 48 h; further: % of control where 0% means no effect; nearly all actives have a fitted effect of over 50% in size
# ELG1 DNA repair = blocks ELG1-dependent DNA repair in HEK293T cells; HEK293T ELG1-luciferase reporter, luminescence, 16 h; DNA damage induced by 5-fluorouridine; Potency, µM (highest dose often 46.1 µM), without a hit: at the top dose activity change, negative = inhibition, usual class: inhibitors; 330,000 compounds, 2.3% hits; further: on the % scale 0 is the no-effect control and ±100 the full control effect; nearly all actives have a fitted effect of over 55% in size
#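 Overnight (16 hr) co-exposure of 2,000 cells/well to 5-fluorouridine and compound at 37 °C preceded detection. Luciferase was quantified via ONE-Glo luminescence; loss of signal denotes inhibition.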
# Gal4-VP16 FLuc = Gal4-VP16 reporter inhibition counter-screen | Drosophila S2 Gal4-VP16 UAS-luciferase, luminescence, 20 h | Potency, µM (doses to about 53.6 µM), for the others: at the top dose activity, negative = inhibition, actives largely listed as inhibitors | 310,000 compounds, 3.5% hits | AID 2546;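 further: Gal4-VP16 expression switched on by copper sulfate through the metallothionein promoter; on the % scale 0 is the no-effect control and ±100 the full control effect; nearly all actives have a fitted effect of over 50% in size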
# RORg inh = ROR gamma (mouse) transcription inhibition | Drosophila S2 Gal4-RORgamma UAS-luciferase reporter, 20 h | Potency, µM (titrated, usually from 53.6 µM), for inactives: at the highest dose activity change, negative = inhibition, most hits filed as inhibitors | AID 2551 | 310,000 compounds, 5.4% hits; further: on the % scale 0 is the no-effect control and ±100 the full control effect; nearly all actives have a fitted effect of over 60% in size
# Target sequence (P51450 whole entry, looked up, the tested form may be a part): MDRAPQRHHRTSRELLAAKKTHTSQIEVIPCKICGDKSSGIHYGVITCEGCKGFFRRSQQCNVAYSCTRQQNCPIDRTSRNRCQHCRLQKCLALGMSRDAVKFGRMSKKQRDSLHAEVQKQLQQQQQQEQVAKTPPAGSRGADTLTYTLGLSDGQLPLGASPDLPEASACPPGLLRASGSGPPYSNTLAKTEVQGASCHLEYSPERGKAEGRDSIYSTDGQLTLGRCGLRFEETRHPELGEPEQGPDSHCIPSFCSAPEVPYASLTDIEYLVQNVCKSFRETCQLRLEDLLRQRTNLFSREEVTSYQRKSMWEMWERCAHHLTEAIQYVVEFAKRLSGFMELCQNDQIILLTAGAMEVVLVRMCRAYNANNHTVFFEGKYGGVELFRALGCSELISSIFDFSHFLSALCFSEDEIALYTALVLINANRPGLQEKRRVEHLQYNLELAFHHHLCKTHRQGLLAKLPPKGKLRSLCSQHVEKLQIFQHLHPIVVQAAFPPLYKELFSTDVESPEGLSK
#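 Read-out: Photinus luciferase luminescence; inhibitors lower reporter signal. Insect Schneider cells with Gal4-ROR gamma fusion under metallothionein promoter, UAS reporter; 700 uM final copper sulfate induction, 20 hr, ambient temperature.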
# An asterisk follows results filed as active; u = inconclusive; x = no result given; [ ] = remark or other dose. The call rests on the fitted dose curve; in most records, active means well fitted curve in the direction sought with a large enough effect; inconclusive means small, poorly fitted or top-dose-only effect, or another doubt; inactive means no such curve, though single readings can be large; an effect the other way counts as inactive or inconclusive. Potency means the concentration at half of the fitted maximal effect.
SMILES,SW480 rerep,MCF10A rerep,ELG1 DNA repair,Gal4-VP16 FLuc,RORg inh
COc1ccc(C(=O)Oc2ccc(F)cc2C(=O)/C=C/c2ccc(OC)c(OC)c2)cc1,u,0%,u,u,u
O=C(NCc1cccnc1)c1nn2cccnc2c1Cl,-31%,0%,6%,7%,0%
Nc1nonc1C(=O)NCCNCc1ccccc1OCc1ccccc1F,0%,-2%,u,u,u
NNC(=O)c1cc(-c2cccs2)nc2ccccc12,u,u,u,-27%,20µM*
COc1ccc(C)cc1NC(=S)N1CCN(c2ncccn2)CC1,-12%,-53%,-2%,-8%,-22%
COc1ccc2c(c1)C(C)=CC(C)(C)N2S(=O)(=O)c1ccc(Br)cc1,18µM*,u,7%,-4%,-41%
CCC1CSC(Nc2ccc(C(=O)/C=C/c3ccc(Oc4ccccc4)cc3)cc2)=N1 (configuration not stated),u,u,-10%,u,16µM*
CCOC(=O)c1c(-c2ccc(C)o2)csc1NC(=O)CSc1nnnn1-c1ccccc1,-4%,10%,u,7.9µM*,11µM*
O=S1OC(c2ccccc2)c2cc(Cl)ccc21 (configuration not stated),-6%,-65%,-4%,x,x
O=C(CSc1n[nH]c(-c2ccccn2)n1)Nc1ccc(F)cc1,3.3µM*,u,u,u,7.9µM*
CCCCCCC(=O)N(O)C1CC(=O)N(c2ccc(C)cc2)C1=O (configuration not stated),u,u,u,u,11µM*
O=[N+]([O-])c1ccccc1-c1cc(-c2cc(Cl)ccc2O)n[nH]1,-25%,u,u,u,16µM*
COc1ccccc1Cn1c(=S)[nH]c2ccc(F)cc2c1=O,-2%,2%,20%,11µM*,16µM*
CC(C)N(C(=S)NCc1ccccc1)c1ccccc1,-4%,u,-4%,u,7.9µM*
Fc1ccccc1/C=N/n1c(C2CCCCC2)n[nH]c1=S,-20%,21%,19%,u,11µM*
COc1ccc(/C=N/Nc2nc(Nc3ccccc3)nc(N3CCCCC3)n2)cc1OC,1%,9%,5.8µM*,-13%,10%
COc1ccccc1OCCC(=O)OCC(=O)c1[nH]c(C)c(C(C)=O)c1C,u,u,17%,u,14µM*
CCOc1ccccc1Oc1cn[nH]c1-c1ccc(O)cc1O,-7%,7%,-19%,u,-31%
COc1ccc(NC(=S)NCCCCCC(=O)C[N+](=O)[O-])cc1,2%,-19%,2%,u,4.5µM*
O=C(COc1ccc([N+](=O)[O-])cc1)N/N=C/c1cc([N+](=O)[O-])ccc1N1CCOCC1,-8%,9%,18µM*,-7%,u
Cc1ccc(C(=O)NC(=S)NCc2cccnc2)cc1C,2%,13%,-22%,u,13µM*
CN1CCN(Cn2cc(/C=C/C(=O)c3ccccc3)c3ccccc32)CC1,u,u,u,0%,u
Cc1ccc(S(=O)(=O)Nc2cccc(-c3ccc4nnc(C)n4n3)c2)s1,-17%,u,u,3%,-42%
CCNC(=S)Nc1scc(-c2ccccc2)c1C(=O)OCC,4%,u,-8%,2.5µM*,1.4µM*
O=C(N/N=C/c1sc(N2CCOCC2)nc1-c1ccccc1)c1ccccc1O,u,u,18µM*,2.8µM*,2.2µM*
SMILES,SW480 rerep,MCF10A rerep,ELG1 DNA repair,Gal4-VP16 FLuc,RORg inh
O=C(NCc1ccc(F)cc1)C1CCCN1C(=O)Nc1ccc(Cl)cc1 (configuration not stated),-5%,2%,-13%,-8%,20%
CCNC(=O)c1cccc(NC(=O)c2cc(C3CC3)nc3c2cnn3C(C)C)c1,-7%,-7%,u,x,x
COc1ccc(-c2nc3ccc(N4CCCC4)cc3c(=O)[nH]2)cc1OC,11µM*,23µM*,-11%,-10%,-43%
Cc1ccc(Nc2nnc(SC/C(O)=C(\C#N)c3nc4ccccc4[nH]3)s2)c(C)c1,10%,u,-18%,u,u
CN1C(=O)/C(=C/c2cc(C(C)(C)C)c(O)c(C(C)(C)C)c2)NC1=S,-1%,13%,0%,u,7.1µM*
C=C[C@]1(C)C[C@@H](OC(=O)CSCCN(CC)CC)[C@]2(C)C(C)CC[C@]3(CCC(=O)[C@H]32)[C@@H](C)[C@@H]1O (some centres not stated),u,0%,-1%,0%,2%
O=C(CCl)N1CCN2C(=O)c3ccccc3C12c1ccc(Cl)cc1 (configuration not stated),u,23µM*,16%,u,u
Cc1ccccc1-n1nnnc1SCC(=O)c1c(N)n(C2CC2)c(=O)[nH]c1=O,-5%,0%,21µM*,x,x
CCOc1ccc(N=c2scc(-c3ccccc3)n2CCO)cc1,1%,-5%,u,u,15%
CCC(c1nnnn1Cc1ccco1)N(CCc1ccccc1)Cc1cc2cc(C)ccc2[nH]c1=O (configuration not stated),0%,25%,u,5%,12%
CCN(CC(=O)NCc1cccs1)CC(=O)Nc1cccc(S(N)(=O)=O)c1,4%,7%,9%,x,x
COc1cc2c(cc1NC(=O)C(C)Sc1ccc(NC(C)=O)cc1)oc1ccccc12 (configuration not stated),17%,u,16µM*,2%,u
O=C(Cc1ccc(Br)cc1)OCC(=O)N1CCOCC1,u,17%,15%,x,x
O=C(COc1ccc(Br)cc1CO)Nc1ccc(S(=O)(=O)N2CCCCC2)cc1,-18%,6%,18µM*,x,x
Cc1cccc(C)c1N(CC(=O)NCc1ccccc1)C(=O)c1csnn1,-7%,-4%,10%,-8%,-16%
O=C(CN1c2ccccc2Sc2ccccc21)NNC(=O)Nc1ccc(Cl)c(Cl)c1,u,16µM*,-16%,2%,15%
Cc1ccc(CNC(=O)CS(=O)(=O)CC(=O)O)cc1,0%,4%,-1%,-2%,6%
Cc1ccc(N=C2C(=O)Nc3ccc(Br)cc32)cc1,u,u,u,-9%,4%
Oc1ccc(NCc2ccccc2OCc2ccccc2)cc1,15µM*,23µM*,u,u,u
